This is an account of results in PubChem BioAssay.

SMILES strings stand for the structures. Where “and” joins values, the source holds several entries; their conditions need not be identical. Equal values may be shown once. Calls of active or inactive are those of the source.

Assay [1] deals with Plasmodium falciparum Sir2 (PF13_0152, Sir2A). Kind of assay: Plasmodium falciparum Sir2A binding compounds – biochemical, small-molecule microarray, 635 nm fluorescence, primary screen (AID 1098).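 Also: score merges spot fluorescence intensity with its signal-to-noise ratio.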 To be noted: fluorescence 635 nm, higher = more signal.
Assay [2] in a line: probe aDKK1 binding to arrayed compounds – biochemical, biotinylated probe, 635/667 nm fluorescence, primary screen (AID 1099).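 Also: score merges 667nm spot fluorescence with signal to noise across triplicate slides.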 To be noted: small-molecule microarray, higher = more signal.
The nature of assay [3]: probe aCHRDL2 binding to arrayed compounds – biochemical, biotinylated probe, 635/667 nm fluorescence, primary screen (AID 1100). The conditions noted are these: small-molecule microarray, higher = more signal.
The nature of assay [4]: change in splice reporter luminescence, either direction, cell-based, HEK293, spliceosome inhibition project, primary screen (AID 1101).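 Also: HEK293 cells carrying a splicing-competent luciferase reporter gene; test concentration not given here.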 To be noted: HEK293 splicing luciferase reporter, 24 h, higher = more signal, called active from +8 up or from −8 down.
Assay [5] addresses Fibroblast growth factor 10 (Homo sapiens) (UniProt O15520). Description: compounds binding fibroblast growth factor 10 – biochemical, small-molecule microarray, 635 nm fluorescence, primary screen (AID 1102). To be noted: FGF10 binding, fluorescence 635 nm, higher = more signal.
Assay [6] has as its system glycogen synthase kinase-3 (GSK3A per assay name; protocol says GSK3B). Description: compounds binding glycogen synthase kinase-3 – biochemical, small-molecule microarray, 635 nm fluorescence, GSK3A, primary screen (AID 1103). Also: the record names both GSK3A and GSK3B. The conditions noted are these: fluorescence 635 nm, higher = more signal.
Assay [7] addresses Epidermal growth factor receptor (Homo sapiens) (UniProt P00533). Description: compounds binding epidermal growth factor receptor – biochemical, small-molecule microarray, 635 nm fluorescence, primary screen (AID 1104).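 Also: score merges 667 nm emission intensity with spot signal to noise over triplicate slides.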 The conditions noted are these: EGFR binding, higher = more signal.
Assay [8] has as its target Follistatin-related protein 3 (Homo sapiens) (UniProt O95633). Description: compounds binding follistatin-related protein 3 – biochemical, small-molecule microarray, 635 nm fluorescence, primary screen (AID 1105).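 Also: score merges emission near 667 nm and signal to noise per printed spot across three slides.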 To be noted: FSTL3 binding, higher = more signal.
Assay [9] deals with Dickkopf-related protein 1 (Homo sapiens) (UniProt O94907). Description: small molecules binding DKK1 protein – biochemical, small-molecule microarray, 635 nm fluorescence scan, primary screen (AID 1106).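 Also: score merges emission near 667 nm with signal to noise over three replicate slides.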 To be noted: higher = more signal.
Assay [10] has as its system Inhibin beta A chain (activin A). Kind of assay: small molecules binding activin A – biochemical, small-molecule microarray, 635 nm fluorescence scan, primary screen (AID 1107).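 Also: mouse activin A protein probed at 4.33 µg/mL on printed slides; score merges bound-protein fluorescence near 667 nm with spot signal-to-noise.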 To be noted: INHBA, higher = more signal.
Assay [11] concerns Human papillomavirus type 1a protein E7 (residues 44-93). Description: small molecules binding HPV E7 44-93 – biochemical, small-molecule microarray, residues 44-93, 635 nm fluorescence, primary screen (AID 1108).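 Also: E7 fragment applied at 1 µg/mL in TBST for 1 h at 4 C; score combines spot fluorescence with its signal to noise ratio.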 To be noted: fluorescence 635 nm, higher = more signal.
Assay [12] in a line: hepatitis C replication reporter changes, two-sided – Huh7 cells, luciferase reporter, HCV replication inhibitor project, primary screen (AID 1109).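 Also: huh7 hepatoma cells harbouring a luciferase neomycin HCV replicon reporter; luciferase luminescence as measure of HCV replicon replication; test concentration not given here.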 To be noted: Huh7 HCV replicon luciferase reporter, 48 h; higher = more signal. In general terms: A reporter such as luciferase makes a cellular process visible.
Assay [13] concerns the target Left-right determination factor 2 (Homo sapiens) (UniProt O00292). Kind of assay: small molecules binding LEFTY2 protein – biochemical, small-molecule microarray, 635 nm fluorescence scan, primary screen (AID 1110). To be noted: higher = more signal.
For assay [14], the target named is Calmodulin-1 (Homo sapiens) (UniProt P0DP23). Description: small molecules binding calmodulin-1 with EGTA – biochemical, small-molecule microarray, Cy5-labelled CALM1, profiling panel (AID 1111).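 Also: labelled calmodulin applied in Tris saline Tween buffer holding calcium plus EGTA and DTT.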 The conditions noted are these: Cy5-CALM1 binding fluorescence, higher = more signal.
Assay [15] shares this target. Description: small molecules binding Ca-loaded calmodulin-1 – biochemical, small-molecule microarray, Cy5-labelled CALM1, plus calcium, artefact control for SMM control-protein annotation, profiling panel (AID 1112).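 Also: score merges spot fluorescence with signal to noise from triplicate slides.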 The conditions noted are these: Cy5-CALM1 binding fluorescence, higher = more signal.
Assay [16] is described as follows: probe aWnt5a binding to arrayed compounds – biochemical, biotinylated probe, 635/667 nm fluorescence, primary screen (AID 1113).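 Also: score merges 667 nm fluorescence intensity with signal-to-noise per printed feature.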 The conditions noted are these: small-molecule microarray, higher = more signal.
Assay [17] is described as follows: probe aShh binding to arrayed compounds – biochemical, biotinylated probe, 635/667 nm fluorescence, primary screen (AID 1114).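 Also: probe is biotin-labelled aShh protein from a stem cell growth factor screen; measures binding of labelled protein to compounds printed on the slide; score merges feature fluorescence at 667 nm with signal-to-noise.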 The conditions noted are these: small-molecule microarray, higher = more signal.
Assay [18] in a line: probe aNog binding to arrayed compounds – biochemical, biotinylated probe, 635/667 nm fluorescence, primary screen (AID 1115).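 Also: probe is biotinylated aNog protein used at 0.15 µg/mL for 1 h at 4 C; z-score combines 667 nm fluorescence of each spot with its signal to noise.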 The conditions noted are these: small-molecule microarray, higher = more signal.
Assay [19] has as its target Torsin-1A-interacting protein 1 (Homo sapiens) (UniProt Q5JTV8). Kind of assay: compound microarray binding of lysate hLAP1 – cell lysate, small-molecule microarray, COS7 lysate, 635/667 nm fluorescence, primary screen (AID 1116). The conditions noted are these: 635 nm fluorescence, higher = more signal.
Assay [20] has as its target Alpha-bungarotoxin (Bungarus multicinctus) (UniProt P60615). Kind of assay: compounds binding labelled alpha-BTX control protein – biochemical, small-molecule microarray, Alexa647 label, 635/667 nm fluorescence, artefact control for SMM control protein annotation, profiling panel (AID 1117). The conditions noted are these: alpha-BTX-A647 binding fluorescence, higher = more signal.

Fibroblast growth factor 10 (Homo sapiens), sequence (O15520 whole entry, looked up): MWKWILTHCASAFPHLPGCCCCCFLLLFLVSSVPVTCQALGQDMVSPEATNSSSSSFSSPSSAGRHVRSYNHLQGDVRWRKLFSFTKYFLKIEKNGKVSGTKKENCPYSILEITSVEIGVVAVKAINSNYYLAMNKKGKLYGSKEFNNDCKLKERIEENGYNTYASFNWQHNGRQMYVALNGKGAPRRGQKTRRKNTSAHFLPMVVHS
Alpha-bungarotoxin (Bungarus multicinctus), sequence (P60615 whole entry, looked up): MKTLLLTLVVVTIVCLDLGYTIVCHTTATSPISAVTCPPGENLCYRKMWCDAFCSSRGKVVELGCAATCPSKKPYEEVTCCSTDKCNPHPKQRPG
Follistatin-related protein 3 (Homo sapiens), sequence (O95633 whole entry, looked up): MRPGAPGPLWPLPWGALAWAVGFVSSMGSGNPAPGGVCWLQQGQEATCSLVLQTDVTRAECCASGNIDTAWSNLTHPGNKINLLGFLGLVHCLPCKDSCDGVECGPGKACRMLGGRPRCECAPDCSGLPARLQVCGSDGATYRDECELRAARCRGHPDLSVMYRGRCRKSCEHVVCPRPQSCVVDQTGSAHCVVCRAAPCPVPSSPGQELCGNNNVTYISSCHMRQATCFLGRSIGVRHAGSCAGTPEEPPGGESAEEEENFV
Epidermal growth factor receptor (Homo sapiens), sequence (P00533 whole entry, looked up): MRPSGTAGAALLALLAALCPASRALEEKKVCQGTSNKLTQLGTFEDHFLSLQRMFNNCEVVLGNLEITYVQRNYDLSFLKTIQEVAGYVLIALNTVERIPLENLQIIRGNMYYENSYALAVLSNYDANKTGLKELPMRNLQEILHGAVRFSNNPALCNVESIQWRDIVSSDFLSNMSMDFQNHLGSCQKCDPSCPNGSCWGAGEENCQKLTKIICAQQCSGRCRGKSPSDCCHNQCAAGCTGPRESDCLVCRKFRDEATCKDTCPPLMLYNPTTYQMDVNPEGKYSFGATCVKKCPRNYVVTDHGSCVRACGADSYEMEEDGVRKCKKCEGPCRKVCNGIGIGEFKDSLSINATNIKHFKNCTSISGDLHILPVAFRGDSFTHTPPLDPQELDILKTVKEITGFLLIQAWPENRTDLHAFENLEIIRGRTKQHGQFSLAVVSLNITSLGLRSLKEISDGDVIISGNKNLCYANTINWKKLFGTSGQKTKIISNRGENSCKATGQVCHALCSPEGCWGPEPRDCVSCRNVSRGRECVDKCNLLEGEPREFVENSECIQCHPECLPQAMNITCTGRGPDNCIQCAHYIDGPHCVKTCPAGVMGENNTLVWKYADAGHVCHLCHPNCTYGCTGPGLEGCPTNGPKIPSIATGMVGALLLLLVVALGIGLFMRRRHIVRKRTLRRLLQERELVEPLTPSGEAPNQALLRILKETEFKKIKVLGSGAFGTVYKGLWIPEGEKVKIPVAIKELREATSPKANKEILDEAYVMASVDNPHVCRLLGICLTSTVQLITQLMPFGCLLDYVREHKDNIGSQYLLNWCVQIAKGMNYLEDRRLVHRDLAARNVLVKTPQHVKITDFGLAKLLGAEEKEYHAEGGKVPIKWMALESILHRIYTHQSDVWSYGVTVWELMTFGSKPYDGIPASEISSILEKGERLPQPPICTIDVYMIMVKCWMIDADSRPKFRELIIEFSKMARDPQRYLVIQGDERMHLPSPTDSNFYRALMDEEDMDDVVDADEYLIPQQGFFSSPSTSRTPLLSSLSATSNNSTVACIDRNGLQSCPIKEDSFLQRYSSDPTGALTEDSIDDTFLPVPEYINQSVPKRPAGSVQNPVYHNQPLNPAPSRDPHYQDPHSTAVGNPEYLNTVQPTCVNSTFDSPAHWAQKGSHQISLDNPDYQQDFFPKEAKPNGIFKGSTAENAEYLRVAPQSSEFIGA
Left-right determination factor 2 (Homo sapiens), sequence (O00292 whole entry, looked up): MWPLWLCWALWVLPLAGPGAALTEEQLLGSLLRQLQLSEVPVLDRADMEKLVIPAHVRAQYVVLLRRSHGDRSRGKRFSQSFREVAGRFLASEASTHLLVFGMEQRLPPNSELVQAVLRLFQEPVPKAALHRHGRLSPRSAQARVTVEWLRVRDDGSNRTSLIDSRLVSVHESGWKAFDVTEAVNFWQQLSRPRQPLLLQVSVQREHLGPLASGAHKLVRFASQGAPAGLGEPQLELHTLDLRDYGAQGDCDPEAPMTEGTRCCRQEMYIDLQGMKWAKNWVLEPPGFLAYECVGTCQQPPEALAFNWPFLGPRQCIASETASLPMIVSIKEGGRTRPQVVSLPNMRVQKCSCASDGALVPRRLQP
Torsin-1A-interacting protein 1 (Homo sapiens), sequence (Q5JTV8 whole entry, looked up): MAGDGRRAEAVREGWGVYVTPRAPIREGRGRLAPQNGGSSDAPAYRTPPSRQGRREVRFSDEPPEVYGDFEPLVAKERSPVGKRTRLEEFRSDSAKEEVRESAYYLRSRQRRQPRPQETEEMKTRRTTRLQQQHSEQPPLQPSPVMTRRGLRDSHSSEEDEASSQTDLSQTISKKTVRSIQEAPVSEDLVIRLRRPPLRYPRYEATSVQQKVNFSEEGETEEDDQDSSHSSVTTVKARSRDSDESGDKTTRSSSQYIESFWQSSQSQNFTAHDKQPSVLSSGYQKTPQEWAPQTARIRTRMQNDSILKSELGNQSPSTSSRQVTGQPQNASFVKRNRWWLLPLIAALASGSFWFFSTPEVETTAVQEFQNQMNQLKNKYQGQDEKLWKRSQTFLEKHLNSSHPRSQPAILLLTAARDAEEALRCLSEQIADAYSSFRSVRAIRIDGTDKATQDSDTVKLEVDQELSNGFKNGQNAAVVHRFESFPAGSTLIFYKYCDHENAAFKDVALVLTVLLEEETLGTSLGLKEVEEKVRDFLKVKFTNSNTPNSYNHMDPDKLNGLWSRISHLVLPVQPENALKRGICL
Dickkopf-related protein 1 (Homo sapiens), sequence (O94907 whole entry, looked up): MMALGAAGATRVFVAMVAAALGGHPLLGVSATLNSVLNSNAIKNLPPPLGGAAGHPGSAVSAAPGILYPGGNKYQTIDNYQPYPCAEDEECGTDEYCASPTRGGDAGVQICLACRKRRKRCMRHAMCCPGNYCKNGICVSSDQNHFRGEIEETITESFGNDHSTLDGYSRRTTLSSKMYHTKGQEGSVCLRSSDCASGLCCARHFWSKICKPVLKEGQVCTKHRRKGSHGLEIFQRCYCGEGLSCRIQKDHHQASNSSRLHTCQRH

On to `C=C[C@H](C)[C@H](O)c1ccc(O)c2ccccc12`, for which the composite z-score in assay [1] is -0.826 and -0.608; in assay [2], -0.338 and -0.232; in assay [3], 0.151 and -0.0669; in assay [5], -1.16 and 0.187; in assay [6], -0.0928 and -0.78; in [7], -0.989 and 0.375. In addition, the composite z-score in assay [8] is -0.433 and -0.63; in assay [9], -0.644 and -0.0107; in assay [10], 0.794 and 0.956; in assay [11], -0.523 and -0.557; in assay [13], -0.796 and -0.399; in assay [14], -1.09 and -1.04. Besides, the composite z-score in assay [15] was -0.75 and -1.04; in assay [16], -0.244 and -0.12; in assay [17], -0.0769 and -0.138; in [18], -0.37 and -0.46; in assay [19], 0.159 and -0.0387; in assay [20], 0.594 and -0.204. Also, the z-score was -2.7 (inactive) and -1.54 (inactive) in [4]; -1.28 and -0.876 in assay [12].
On to `COC(=O)C1=C(C)N(Cc2ccccc2)C2=C3C(=O)N(c4ccccc4)C(=O)[C@@H]3[C@@](O)(C(=O)OC)C(=O)N2[C@@H]1c1ccccc1`, for which the composite z-score in [1] was -0.0191 and 0.501; in assay [2], -0.0254 and -0.186; in assay [3], -0.914 and -0.616; in [5], 1.17 and 0.553; in assay [6] it was 0.387 and 0.542; in assay [7], 0.566 and 0.369. The composite z-score was 0.802 and 0.527 in assay [8]; 0.603 and 0.58 in assay [9]; -0.042 and -0.581 in assay [10]; -0.996 and 0.49 in assay [11]; 0.269 and 0.49 in assay [13]; -0.101 and -0.0398 in assay [14]. The composite z-score was -0.65 and -0.381 in assay [15]; -0.124 and -0.0405 in assay [16]; 0.151 and 0.318 in [17]; 0.0954 and -0.43 in assay [18]; 0.792 and 1.32 in assay [19]; 0.231 and 1.87 in assay [20]. Also, the z-score in [4] is 0.0988 (inactive) and -2.38 (inactive); in [12], -0.0822 and -0.147.
As for `CCCCCN1CC=CC23O[C@@H]4C=CCCOC(=O)C4[C@H]2C(=O)N(C(C)CO)[C@@H]3C1=O` (stereo not given in full), the composite z-score is 1.83 and 0.878 in [1]; -1.21 and 0.263 in assay [2]; -0.532 and 0.779 in assay [3]; 0.0253 and -0.6 in [5]; 0.375 and -0.449 in [6]; -0.655 and -0.706 in [7]. In addition, the composite z-score in [8] is 0.164 and -0.32; in assay [9], -0.057 and -0.695; in assay [10] it was -0.131 and 0.537; in assay [11], 0.439 and 1.12; in assay [13], -0.151 and -0.907; in assay [14] it was -0.858 and 0.167. Moreover, the composite z-score is -0.707 and -0.806 in [15]; -0.357 and -0.28 in assay [16]; -0.223 and -0.0035 in assay [17]; -0.789 and -0.301 in [18]; -0.759 and 2.57 in assay [19]; -0.342 and 0.335 in [20]. The z-score in [4] is 0.691 (inactive) and 0.361 (inactive); in [12], -1.79 and 1.05.
For `C=CCN(C(=O)C(c1cccs1)N(C(=O)/C=C\C(=O)O)C(C)(C)CO)c1ccc(OC)cc1` (stereo not given), the composite z-score is 1.39 and -1.69 in [1]; -0.117 and -0.0312 in assay [2]; 0.599 and 0.476 in assay [3]; -0.477 and -0.869 in assay [5]; -0.41 and -0.514 in assay [6]; -0.869 and -2.11 in [7]. In addition, the composite z-score in [8] was -1.4 and -1.37; in [9], -0.789 and -0.497; in [10] it was -1.07 and -0.761; in assay [11], -0.759 and -0.652; in assay [13], -1.77 and -2.47; in assay [14], 0.459 and -0.933. Moreover, the composite z-score in assay [15] was 0.891 and 0.235; in assay [16] it was -0.0455 and -0.166; in [17], -0.138 and -0.0626; in assay [18], 0.162 and 0.292; in [19], 0.588 and 1.06; in assay [20] it was -2.1 and -1.16. For the same compound, the z-score in [4] is -2.61 (inactive) and -1.39 (inactive); in [12], 0.0435 and 2.82.
In the case of `CCCC[C@@H]1CN2[C@@H](CC[C@@H](C)[C@@H]2c2ccc(Br)cc2)C(=O)O1`, the composite z-score is 0.469 and 0.883 in assay [1]; -0.13 and -0.277 in assay [2]; -0.455 and -0.254 in [3]; 0.979 and 0.906 in assay [5]; 0.521 and 0.0677 in assay [6]; 0.183 and -0.121 in [7]. Also, the composite z-score was 0.516 and 0.351 in assay [8]; 0.272 and 0.136 in [9]; 0.488 and -0.0019 in assay [10]; 1.27 and 1.07 in [11]; 0.379 and 0.292 in assay [13]; 0.0614 and 0.32 in assay [14]. The composite z-score in assay [15] is -0.242 and -0.217; in [16], -0.152 and -0.13; in [17] it was 0.0756 and -0.0553; in assay [18] it was -0.198 and 0.121; in assay [19], 0.0865 and -0.0158; in [20] it was 0.439 and 0.105. The z-score is 0.33 (inactive) and 0.758 (inactive) in [4]; -1.44 and -0.195 in assay [12].
On to `CCOC(=O)NN=C1C[C@@H](O)[C@@H](O)[C@@H]2[C@@H]3C(=O)N(Cc4ccccc4)C(=O)[C@@H]3CC[C@@H]12`, for which the composite z-score is 0.454 in assay [1]; -0.287 in assay [2]; -0.655 in assay [3]; 0.118 in assay [5]; 0.304 in [6]; 0.542 in [7]. Besides, the composite z-score in assay [8] was 0.59; in assay [9], 0.355; in assay [10], -0.208; in assay [11], -0.337; in assay [13], 0.349; in [14] it was -0.546. For the same compound, the composite z-score in [15] is -0.659; in assay [16] it was 0.134; in assay [17], -0.2; in [18], -0.207; in [19], 0.297; in assay [20], -0.168. Further, the z-score in [4] was 0.477 (inactive); in [12], -0.16.
On to `C=CCN(Cc1ccccc1)C(=O)C(c1cccs1)N(C(=O)/C=C\C(=O)O)c1ccc(CCO)cc1` (stereo not given), for which the composite z-score was -0.14 and -0.0434 in assay [1]; -0.141 and -0.17 in [2]; 0.98 and 0.85 in [3]; -1.22 and -2.14 in assay [5]; -1.23 and -1.61 in assay [6]; -1.96 and -1.68 in [7]. The composite z-score was -1.91 and -1.88 in [8]; -2.15 and -2.42 in [9]; -1.76 and -3.2 in [10]; -0.325 and -0.505 in assay [11]; -2.74 and -3.22 in [13]; -0.729 and -1 in [14]. In addition, the composite z-score in assay [15] is 0.204 and -0.257; in assay [16] it was -0.243 and -0.252; in assay [17], -0.221 and -0.138; in assay [18], -0.4 and -0.118; in assay [19] it was -0.648 and -0.326; in assay [20], -1.7 and -1.25. Further, the z-score was 0.203 (inactive) and 0.258 (inactive) in [4]; 0.0048 and 0.875 in [12].
In the case of `CO[C@@H]1C=CCC(=O)N2CCC[C@H]2C(=O)OC[C@H](C)C(=O)OC[C@H]1C`, the composite z-score in [1] is 0.517; in assay [2] it was -0.33; in [3], -0.966; in [5], 0.243; in [6], 0.396; in [7], 0.612. The composite z-score in [8] is 0.875; in assay [9] it was 1.26; in assay [10], 0.358; in [11], 0.172; in assay [13], 0.96; in [14] it was -0.594. Further, the composite z-score in assay [15] was -1.16; in [16], -0.202; in [17], -0.352; in assay [18], -0.216; in assay [19], 0.568; in assay [20], -0.0037. The z-score in [4] was -0.25 (inactive); in [12], 0.182.
